High-throughput results (PubChem BioAssay)
p53ts 32C tox: qHTS Screen for Compounds that Selectively Target Cancer Cells with p53 Mutations: Cytotoxicity of p53ts Cells at the Permissive Temperature; H1299-p53A138V at 32C, ATP luminescence viability, 24 h; Potency, µM (series often up to 46.1 µM), inactives show at the top dose activity change, negative = cytotoxicity, hits mostly cytotoxic; 130,000 tested, 0.93% active; AID 924, 2007;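 also: 0% = DMSO and -100% = full killing by reference compound; nearly all actives have a fitted effect of over 55% in size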
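Cells: H1299 p53ts (A138V), 600/well, pre-incubated 16–30 h at 37C. Cpd up to 46 uM, 24 h, 32C. Readout: ATPlite luminescence, 20 min RT. Normalization: DMSO vs tamoxifen 100 uM. AC50 by Hill equation.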
p53ts 39C tox: qHTS Screen for Compounds that Selectively Target Cancer Cells with p53 Mutations: Cytotoxicity of p53ts Cells at the Nonpermissive Temperature; H1299-p53A138V viability at 39C, ATP luminescence, 24 h; Potency, µM (titrated, usually from 46.1 µM), without a hit: at the top dose activity change, negative = cell killing, usual class: cytotoxic; 130,000 tested, 1.5% active; also: % is scaled to controls: 0 for no effect and ±100 for the full control effect; nearly all actives have a fitted effect of over 55% in size
Peg3 imprint: qHTS Assay for Compounds that Induce Erasure of Genomic Imprints | mouse ES Peg3-LacZ reporter, beta-gal luminescence, 40 h | Potency, µM (series often up to 60.7 µM), without a hit: at the top dose activity change, positive = activation, hits mostly activators | 110,000 tested, 0.02% active
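Gelatin-coated wells received 300 freshly trypsinized female ES cells with a Peg3LacZ-Neo reporter on the maternal allele, then incubated 40 hours at 37C. BetaGlo was added for 5 minutes at room temperature before a single luminescence read.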
IkB signaling: IkB Signaling; ABC-DLBCL IkBa-CBG/CBR dual luciferase ratio, 4 h; response scale: scaled: untreated 0%, proteasome inhibitor 100%; Potency, µM (titrated, usually from 57.1 µM), for inactives: top-dose IkBa stabilization activation; 110,000 tested, 0.04% active; AID 445, 2006; active = well fitted curve in the direction sought with a large enough effect in the signal ratio, not every such curve was filed as active; inconclusive = small, poorly fitted or top-dose-only effect, or a change in a side signal; the % refers to the signal ratio;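 also: the direction sought is a rising ratio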
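Luminescence ratio of IκBα-fused green versus native red beetle luciferase in OCI-Ly3 cells, 4 h post-doxycycline with compound; red signal alone, scaled from basal (0%) to zero light (-100%), flagged nonspecific or cytotoxic effects.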
* = called active by the depositor; ? = inconclusive; . = no result shown; ! = not confirmed by another sample; [ ] = dose if it differs, or a comment. In the library only some 1.7% were active in any assay of this set; here they are far more common. Unless noted, calls follow the shape of the dose curve; as a rule, active = well fitted curve in the direction sought with a large enough effect; inconclusive = small, poorly fitted or top-dose-only effect, or another doubt; inactive = no such curve, though single readings can be large; an effect the other way counts as inactive or inconclusive. Potency is read from the fitted curve at half-maximal effect.

SMILES | p53ts 32C tox | p53ts 39C tox | Peg3 imprint | IkB signaling
O=C(NC1CC1)c1cccc(Nc2ccc(-c3ccc4c(c3)OCCO4)nn2)c1 | 20µM* | 10µM* | . | ?
CN(C)C(=O)n1nnnc1Cc1ccc(-c2ccccc2)cc1 | . | . | -25.8% | .
O=C(COc1ccc(Cl)cc1)Nc1ccc(Cl)cn1 | -21.3% | -4.6% | -19.4% | 8.9%
CC(C)Oc1cccc(C(=O)Nc2ccc(CN3CCOCC3)cc2)c1 | -15.6% | -20.2% | -3.2% | ?
CCCCOc1ccc(Cn2c(=O)oc3ccc(C)cc32)cc1 | -2.1% | 0.8% | -7.5%[10.9 µM] | 5.9%
CCOc1ccc(CCNC(=O)CCCn2nc(C)c3sc4ccccc4c3c2=O)cc1 | -16.6% | ? | -10.0%[10.9 µM] | 0.4%
COc1ccc(C(=O)c2ccccc2O)c(O)c1 | 12.2% | -2.7% | -13.7% | 0.4%[25.6 µM]
COc1ccc(N2CCN(CCCNC(=O)c3cc(Nc4ccccc4OC)nc4ccccc34)CC2)cc1 | 1.0% | ? | -20.5%[10.9 µM] | ?
O=S(=O)(NCc1ccccc1)c1ccc2[nH]c3c(c2c1)CCCCC3 | 3.7% | 31.6µM* | -7.1%[10.9 µM] | -2.9%
Oc1ccccc1-c1nc(-c2cccs2)c(-c2cccs2)[nH]1 | ? | 25.1µM* | -11.6%[10.9 µM] | ?
O=C(Nc1nsc(-c2ccccc2)n1)c1cccs1 | 3.98µM* | 5.01µM* | -75.6% | ?
Clc1ccccc1-c1nccc(NCCN2CCOCC2)n1 | -1.3% | -12.9% | -12.6% | -0.3%[11.4 µM]
Cc1cc(C)cc(OCCSc2nc(-c3ccc(C(C)(C)C)cc3)nc3cc(=O)[nH]n23)c1 | ? | ? | -6.3%[10.9 µM] | 5.3%
O=C(Cn1cnc2onc(-c3ccc(Cl)cc3)c2c1=O)Nc1ccc(F)cc1 | 2.5% | ? | -11.4%[10.9 µM] | ?
c1ccc(-c2cc(-c3nc(-c4ccccn4)no3)c3ccccc3n2)cc1 | -27.6% | -18.6% | -8.8% | 2.5%
Cc1cccc(CS(=O)(=O)c2ncc(Cl)c(C(=O)NCc3ccccc3)n2)c1 | 25.1µM* | 5.01µM* | -27.5%[10.9 µM] | ?
O=S(=O)(c1ccc(-c2cnc(C3CC3)o2)cc1)N1CCN(c2ccc(F)cc2)CC1 | -8.2% | -19.7% | -18.8%[10.9 µM] | 0.6%
O=C(COc1ccc(F)cc1)Nc1ccc2nc(SCCOc3ccccc3)sc2c1 | -5.3% | 9.4% | -9.6%[10.9 µM] | -1.5%
C=C(CC1([C@@H](NP(=O)(c2ccccc2)c2ccccc2)[C@H]2C[C@@H]2CCCC)CC1)c1ccccc1 | 7.7% | 25.1µM* | -32.7% | .
O=C1C[C@H]2OCC=C3CN4CC[C@@]5(C(=O)O)[C@H](N1)C2[C@H]3C[C@H]45 (some centres undefined) | . | . | -2.2%[10.9 µM] | .
O=C(CCS(=O)(=O)c1nc(-c2ccc3c(c2)OCO3)cc(C(F)(F)F)n1)Nc1ccccc1F | ? | ? | 1.2%[10.9 µM] | ?
CCOCc1cc(CN2CCN(c3cccc(C(F)(F)F)c3)CC2)c(O)c2ncccc12 | -1.8% | ? | -33.5%[10.9 µM] | ?
Cc1ccc(CNC(=O)c2ccc(Cn3c(=O)c4ccccc4n(CC(=O)Nc4c(C)cc(C)cc4C)c3=O)cc2)cc1 | 15.8µM* | -29.2% | -36.0%[10.9 µM] | 19.0%
N=C(N)SC(c1ccccc1)c1ccccc1 | -2.7%[9.22 µM] | -8.6%[9.22 µM] | -10.0%[10.9 µM] | 3.8%[11.4 µM]
COc1cc(-c2nc(-c3ccccn3)no2)cc(OC)c1OC | -23.5% | -20.6% | -23.4% | ?
SMILES | p53ts 32C tox | p53ts 39C tox | Peg3 imprint | IkB signaling
CC1CCCN(c2ncnc3c2cnn3-c2ccc(F)cc2)C1 (centres undefined) | 2µM* | 2µM* | -47.4%[10.9 µM] | 6.2%
Cc1nn(-c2ccccc2)c(Cl)c1C(=O)N1CCN(c2ncnc3c2cnn3-c2ccccc2)CC1 | 10µM* | ? | -24.8% | ?
O=C(CN1C(=O)COc2ccc(S(=O)(=O)NC3CCCC3)cc21)NCc1ccccc1Cl | -4.6% | . | . | .
O=C(Nc1ccccc1F)c1ccc2c(Cl)c3c(nc2c1)CCC3 | 1.26µM* | 1.58µM* | -73.0%[10.9 µM] | ?
CCOCCc1nnc(NC(=O)C(=O)c2cc(C)n(-c3cccc(C)c3)c2C)s1 | 3.5% | 7.8% | -7.3%[10.9 µM] | ?
O=C(Cn1c(=O)c2cccn2c2ccc(F)cc21)NCc1cccc(Cl)c1 | 2.5% | -17.7% | -19.5%[10.9 µM] | 1.1%
CCc1nnc(NC(=O)CSc2nc3c(cc2C#N)CCCC3)s1 | 0.794µM* | 1.58µM* | 16.5% | -0.4%
COc1ccc(-c2cc(C(F)(F)F)nc(N3CCCCCC3)n2)cc1 | -12.6% | -0.3% | -4.5% | 0.5%
Oc1[nH]c2ccccc2c1C=Nc1ccc2c(c1)OCCO2 | ? | 12.6µM* | -74.9% | ?
Cc1ccc(S(=O)(=O)NCc2cn3c(C)csc3n2)cc1 | -3.4% | 11.3% | -9.6% | -0.3%
O=C(COc1ccc(Cl)cc1Cl)Nc1ccccn1 | 0.398µM* | 0.631µM* | -96.7% | ?
Clc1ccc(OCc2nc(-c3ccccn3)no2)c(Br)c1 | 12.6µM* | 12.6µM* | -80.7% | 6.4%
CCOc1cc(CNCCSc2nnnn2C)ccc1OCc1ccc(Cl)cc1Cl | 35.5µM* | 12.6µM* | -13.5%[10.9 µM] | ?
CCn1c(=N)n(CC(O)COc2ccccc2)c2ccccc21 (centres undefined) | -6.7% | 5.7% | -16.3%[10.9 µM] | -0.7%
O=C(c1ccc(N2CCOCC2)cc1)c1cccs1 | 12.6µM* | 7.94µM* | -68.7% | ?
CCN(C(=O)c1cc2c(=O)oc3ccc(C)cc3c2s1)c1ccccc1F | 2.5% | -13.9% | -9.7%[10.9 µM] | 0.2%
COc1ccc(-c2cc(C(N)=O)nc(N3CCCCCC3)n2)cc1 | 7.94µM* | 10µM* | -88.9% | ?
COc1cccc(NC(=O)c2oc3ccccc3c2NC(=O)C(C)(C)C)c1 | 5.0% | 1.8% | -9.4% | ?
CC(C)c1ccc(Cn2ccc3c4c(N)nc(NC5CC5)nc4ccc32)cc1 | ? | 31.6µM* | -26.0% | -0.1%
N=c1n(CCO)c2ccccc2n1CCOc1ccc(F)cc1 | -10.4% | -13.4% | -14.5%[10.9 µM] | ?
COc1ccc(CC(=O)Nc2cccc(-c3nnc(-c4cccc(C)c4)o3)c2)cc1OC | 12.6µM* | ? | -46.5% | ?
COc1ccc(CC(=O)Nc2cc(-c3nc4cccnc4s3)ccc2C)cc1 | ? | 12.6µM* | -17.2%[10.9 µM] | 0.2%
COc1ccc2c(c1OC)C(=O)N(c1cccc(C(F)(F)F)c1)C2 | ? | ? | -20.3% | 0.1%
COc1cccc(C(=O)Nc2cccc(NC(C)=O)c2)c1 | -13.6% | -2.9% | -48.0% | 18.8%
CCN(CC)CCOC(=O)c1ccc(NC(=O)c2nn(-c3ccc(C)cc3)c(=O)c3c2c2ccccc2n3C)cc1 | 3.98µM* | 3.98µM* | -31.0%[10.9 µM] | ?
SMILES | p53ts 32C tox | p53ts 39C tox | Peg3 imprint | IkB signaling
CCN1C(C(=O)c2ccccc2)=C(OC(=O)c2ccccc2OC)c2ccccc2S1(=O)=O | ? | 10µM* | -10.0%[10.9 µM] | ?
CCCCN1C(=O)/C(=C2\SC(N3CCCCC3)=NC2=O)c2ccccc21 | 12.6µM* | 15.8µM* | -27.5% | ?
Cc1ccc2c(c1)c1c3n2CCN[C@H]3CCC1 | -0.8% | ? | 3.6% | 0.1%
COc1cccc(NC(=O)c2ccc(CN3CCOCC3)cc2)c1 | 12.6µM* | 10µM* | -74.6% | ?
CN(C)c1ncc2nc(-c3ccccc3)c(=O)n(Cc3ccc(F)cc3)c2n1 | 4.1% | -7.0% | 5.1% | 0.2%[11.4 µM]
COc1cc(-c2ccc(N=Nc3ccc4c(S(=O)(=O)O)cc(S(=O)(=O)O)c(N)c4c3O)c(OC)c2)ccc1N=Nc1ccc2c(S(=O)(=O)O)cc(S(=O)(=O)O)c(N)c2c1O | ? | 10µM*! | -42.5% | ?
O=C(O)C(NS(=O)(=O)c1cccc2cccnc12)c1ccccc1 (centres undefined) | 4.4% | 5.4% | -4.4% | -0.7%
